Reference: PubChem BioAssay AID588458 (Sanford-Burnham Center for Chemical Genomics, 2011)
Where “and” joins values, the source holds several entries; their conditions need not be identical. Equal values may be shown once. The campaign covered roughly 360,000 compounds. About 3,000 (0.83%) were called active. Cut-off read from the data, not from the text of the source: active = inhibition above about 50%; inactive = the rest. For the sample, actives were picked, then their nearest neighbours and some compounds at random. A structure can be active in one record and inactive in another.

Target: DNA (cytosine-5)-methyltransferase 1 (Homo sapiens) (UniProt P26358)
Test: human DNMT1 methyltransferase inhibitors, primary screen, biochemical, molecular beacon, fluorescence, HinP1I cleavage, uHTS (AID 588458)
Conditions: at 10 µM, stronger effect = higher value

DNA (cytosine-5)-methyltransferase 1 (Homo sapiens), sequence (P26358 504-1616 limits assumed): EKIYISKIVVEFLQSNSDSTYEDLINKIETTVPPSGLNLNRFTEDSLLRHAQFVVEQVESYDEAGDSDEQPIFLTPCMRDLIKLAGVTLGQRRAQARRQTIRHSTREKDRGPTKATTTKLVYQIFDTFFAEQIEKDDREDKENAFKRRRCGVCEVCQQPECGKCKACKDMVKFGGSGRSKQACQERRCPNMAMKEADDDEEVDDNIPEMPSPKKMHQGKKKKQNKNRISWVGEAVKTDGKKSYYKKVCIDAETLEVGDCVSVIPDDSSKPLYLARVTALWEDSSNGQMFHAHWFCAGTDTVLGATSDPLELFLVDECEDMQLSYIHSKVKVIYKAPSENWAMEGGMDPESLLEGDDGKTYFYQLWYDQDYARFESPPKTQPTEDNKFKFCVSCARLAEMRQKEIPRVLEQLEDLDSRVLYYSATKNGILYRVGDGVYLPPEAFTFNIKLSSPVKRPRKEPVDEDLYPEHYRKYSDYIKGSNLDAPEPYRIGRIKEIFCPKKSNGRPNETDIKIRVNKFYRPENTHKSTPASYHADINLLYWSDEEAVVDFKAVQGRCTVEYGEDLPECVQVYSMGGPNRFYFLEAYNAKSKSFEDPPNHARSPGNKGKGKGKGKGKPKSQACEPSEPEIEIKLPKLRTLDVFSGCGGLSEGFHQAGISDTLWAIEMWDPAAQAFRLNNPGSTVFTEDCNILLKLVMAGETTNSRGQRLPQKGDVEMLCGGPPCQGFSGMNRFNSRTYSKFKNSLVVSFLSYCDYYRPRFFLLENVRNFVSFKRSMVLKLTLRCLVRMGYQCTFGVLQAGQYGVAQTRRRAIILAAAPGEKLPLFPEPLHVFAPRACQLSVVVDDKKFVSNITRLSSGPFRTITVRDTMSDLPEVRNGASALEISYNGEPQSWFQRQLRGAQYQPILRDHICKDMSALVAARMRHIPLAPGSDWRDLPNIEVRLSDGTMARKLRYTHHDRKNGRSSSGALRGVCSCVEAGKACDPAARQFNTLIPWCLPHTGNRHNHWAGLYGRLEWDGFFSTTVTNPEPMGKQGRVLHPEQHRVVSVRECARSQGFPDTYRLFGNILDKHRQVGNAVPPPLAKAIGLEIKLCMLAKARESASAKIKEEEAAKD

Compound	inhibition (reported as % activation of signal)
CC(C(=O)Nc1ccc(O)c(C(=O)O)c1)N1C(=O)/C(=C/c2cccs2)SC1=S (configuration not stated)	-9.71% (inactive)
COc1ccc(/C=C/C(=O)c2c(O)cc(OC)cc2OC)cc1	-2.91% (inactive)
COc1ccccc1C(=O)Nc1ccc(OCC(=O)N2CCCCC2)cc1	5.57% (inactive)
COc1ccc(NC(=O)CCC(=O)Nc2cc(OC)c(NC(=O)c3ccco3)cc2OC)c(OC)c1	-1.01% (inactive)
CC(C)(C)NC(=O)CSC(=Nc1ccccc1F)NC#N	52.8% (active)
CCOc1ccc(C(=O)Nc2cc(Cl)ccc2-n2cncn2)cc1OC	0.02% (inactive)
C=CCNC(=O)COC(=O)CNC(=O)c1cc(Cl)cc([N+](=O)[O-])c1	6.93% (inactive)
Cc1cc(C)c2cc(C#N)c(N3CCNCC3)nc2c1	6.52% (inactive)
COc1ccc(N2C(=O)CNC2=S)cc1	0.19% (inactive)
Cc1ccc(C)c(-c2nnc(NC(=O)CS(=O)(=O)c3ccccc3)o2)c1	2.2% (inactive)
O=C(CCN1C(=O)C2C3C=CC(C3)C2C1=O)Oc1ccc2ccccc2c1 (configuration not stated)	-3.47% (inactive)
CCC[C@@H]1C[C@@]1(CCC)[C@@H](NC(=O)c1ccccc1)c1ccc(C(=O)OC)cc1	-1.36% (inactive)
COCC(=O)N(C)[C@H]1C[C@H]2c3cc(Oc4ccccc4C)ccc3CCN2C(=O)[C@H]1[C@H](C)O	-0.44% (inactive)
O=C(CN1C(=O)c2cccc3cccc1c23)Nc1ccccc1	6.37% (inactive)
CC(C)(C)n1nnc(CCc2nnn(C(C)(C)C)n2)n1	0.1% (inactive)
Cc1cc(C)c(C(=O)CSc2nc(C)cc(=O)[nH]2)c(C)c1	-2.03% (inactive)
N/C(=N\S(=O)(=O)c1cc(C(F)(F)F)cc(C(F)(F)F)c1)c1cccs1	3.6% (inactive)
CC(C)(C)C(=O)N(Cc1ccccc1)c1ccccn1	-1.5% (inactive)
c1ccc2c(-c3nn4nnnc4c4ccccc34)cccc2c1	-1.65% (inactive)
CCOC(=O)/C(C#N)=C/c1ccc(OCC(=O)Nc2ccccc2)c(OC)c1	59.5% (active)
CCN1CCN(C(=O)N[C@@H](C(=O)N[C@@H]2C(=O)N3C(C(=O)O)=C(CSc4nnnn4C)CS[C@H]23)c2ccc(O)cc2)C(=O)C1=O	1.74% (inactive)
Nc1ccc2nc3c(=O)[nH]c(=S)[nH]c3nc2c1	129% (active)

Compound	inhibition (reported as % activation of signal)
COc1ccc(-c2[nH][nH]c(=O)c2NC(=O)c2ccc([N+](=O)[O-])cc2)cc1	-19.5% (inactive)
Cc1nnc(N/N=C/c2ccccn2)[nH]c1=O	5.44% (inactive)
CC(C)NC(=O)NC(=O)COC(=O)c1ccc(NC(=O)CC#N)cc1	-1.52% (inactive)
CCOc1cccc(/C=N/N2C(=O)CSC2=S)c1O	-12.4% (inactive)
O=C(/C=C/c1cnc2ccccc2n1)NC1CCCCCC1	-5.96% (inactive)
COc1cc(OC)cc(C(=O)NNC(=O)Cc2cccs2)c1	7.66% (inactive)
CCOC(=O)c1cccc(NC(=O)C2CCCN(S(=O)(=O)c3cnc[nH]3)C2)c1 (configuration not stated)	76.5% (active)
CCOc1ccc(NC(=O)CSc2ncnc3c2sc2ccccc23)cc1	11.2% (inactive)
COC(=O)/C(=C\Nc1ccccc1)NC(=O)c1ccc(Cl)cc1Cl	-1% (inactive)
CCN(CC)P(=O)(C(NC(=O)OC)C(F)(F)C(F)(F)C(F)(F)C(F)F)N(CC)CC (configuration not stated)	0.14% (inactive)
CCN(CCn1cccn1)Cc1nc(-c2ccc(C(=O)OC)cc2)no1	-5.27% (inactive)
O=C(COC(=O)CSc1nnc(-c2ccc(Cl)cc2)o1)Nc1cc(Cl)cc(Cl)c1	3.58% (inactive)
C=CCCC(=O)Nc1nc(C)c(-c2csc(Nc3ccc(Cl)cc3)n2)s1	-14.7% (inactive)
S=C(NCCCc1ccccc1)Nc1ccc(Br)cc1	6.06% (inactive)
COCCCC1CCN(C(=O)C2CCC(=O)N(C3CCCCCC3)C2)CC1 (configuration not stated)	-2.02% (inactive)
CNc1cc(-c2c(OC)cccc2OC)ncn1	5.78% (inactive)
CC(=O)NC1C(Oc2ccc(C)cc2)OC2COC(c3ccco3)OC2C1O (configuration not stated)	3.51% (inactive)
Cc1noc(C)c1CSCC(=O)N(CCC(C)C)c1c(N)n(Cc2ccccc2)c(=O)[nH]c1=O	-0.4% (inactive)
CCCOc1ccc(Cc2c(Cl)nc(SC)nc2NC)cc1	5.36% (inactive)
Cc1ccc(OCC(=O)Nc2ccc(-c3nnc(-c4ccco4)o3)cc2)cc1	56% (active)
COc1ccc(C)cc1NC(=O)c1cc(-c2ccccc2)nc2c1cnn2C(C)C	-4.87% (inactive)
CO/N=C(\C(=O)N[C@@H]1C(=O)N2C(C(=O)O)=C(COC(C)=O)CS[C@H]12)c1csc(N)n1 (stereo in doubt)	20.2% (inactive) and 7.93% (inactive) and 65.2% (active)

Compound	inhibition (reported as % activation of signal)
CCC(=O)Nc1ccc(-c2ccc(N3CCCCC3)nn2)cc1	-8.26% (inactive)
O=C(CN1CCOCC1)N/N=C/c1ccc(-c2ccc(Br)cc2)o1	-2.15% (inactive)
O=c1c2cc([N+](=O)[O-])ccc2nc2n1CCC2	2.73% (inactive)
N#Cc1cccc(NC(=O)COC(=O)c2ccccc2C(=O)c2ccc(Cl)c([N+](=O)[O-])c2)c1	-3.9% (inactive)
O=C(CN1CCN(c2ncccn2)CC1)Nc1ccccc1C(F)(F)F	1.55% (inactive)
N#Cc1c(NC(=O)CCCN2C(=O)c3ccccc3C2=O)oc(-c2ccccc2)c1-c1ccccc1	-7.82% (inactive)
Cc1noc(C)c1COc1ccccc1C(=O)N(C)CC(=O)Nc1cccc(F)c1	1.78% (inactive)
NC(=O)COc1ccc(NC(=O)c2ccccc2-c2ccccc2)cc1	1.27% (inactive)
CSc1nc(-c2ccco2)nn1C(=O)c1ccccc1Cl	4.2% (inactive)
CC(C)(C)C(=O)N1CCC[C@@]1(CO)C(=O)O	5.81% (inactive)
O=S(=O)(Nc1ccc2[nH]ncc2c1)c1ccccc1Cl	-2.94% (inactive)
COc1ccc2c(c1)c(=O)c(C(=O)c1ccc(Cl)cc1)cn2CC(=O)Nc1ccc(F)cc1	59.8% (active)
O=C(COc1ccc(/C=N/NC(=O)c2ccc(O)cc2)cc1)Nc1ccc([N+](=O)[O-])cc1	54% (active)
COc1ccc(NC(=O)CCCC(=O)c2ccccc2)cc1	0.13% (inactive)
CCOC(=O)c1c(C)[nH]c2c1-c1ccccc1C(=O)C2=O	93.5% (active)
CCN1CCN(c2ccc(S(=O)(=O)N3CCCCC3)cc2NC(=O)c2cccc(NC(C)=O)c2)CC1	-6.35% (inactive)
CCOC(=O)c1cccc(NC(=O)c2ccc(F)cc2F)c1	2.92% (inactive)
CC(C)CC(CCc1ccccc1)OS(N)(=O)=O (configuration not stated)	4.1% (inactive)
CC(=O)Nc1ccccc1Sc1ccc2c3c(cccc13)C(=O)N(c1ccc(C)cc1)C2=O	73.9% (active)
CCOC(=O)c1c(NC(=S)NC(=O)/C=C/c2cccs2)sc(C)c1C	58.9% (active)
OCC[C@H]1C[C@H](O)[C@@H](O)[C@]2(CCCCO2)O1	5.49% (inactive)
O=C(CCc1nnc2ccc(NCc3ccco3)nn12)Nc1cc(F)ccc1F	29.7% (inactive)

Compound	inhibition (reported as % activation of signal)
C=CC1=C(C(=O)O)N2C(=O)[C@@H](NC(=O)/C(=N\OCC(=O)O)c3csc(N)n3)[C@H]2SC1	81.2% (active)
Cc1ccc(C(=O)NNC(=O)CSc2nnc3ccccn23)cc1	-3.3% (inactive)
CCc1ccc(NC(=O)C(=O)NNC(=O)c2cccs2)cc1	1.5% (inactive)
C/C(=N\Nc1ccc(S(N)(=O)=O)cc1[N+](=O)[O-])c1cccs1	51% (active)
CC(=O)Nc1ccc(NC(=O)CCCNC(=O)c2ccc(Cl)cc2)cc1	-1.09% (inactive)
COc1ccc2sc(-c3ccc(S(C)(=O)=O)cc3)c(C#Cc3cncn3C)c2c1	-10.4% (inactive)
O=C1/C(=C\c2ccc([N+](=O)[O-])cc2)CS(=O)(=O)C/C1=C/c1ccc([N+](=O)[O-])cc1	101% (active)
COc1ccccc1OC(C)C(=O)Nc1ccc(S(=O)(=O)Nc2nccs2)cc1 (configuration not stated)	0.4% (inactive)
O=C(c1ccc(S(=O)(=O)NCc2ccco2)cc1)N1CCN(c2ccccc2)CC1	3.68% (inactive)
O=C(CN1C(=O)c2cccnc2Oc2ccc(Cl)cc21)NCCc1ccccc1	-0.09% (inactive)
O=C(COC(=O)c1ccc(F)cc1F)Nc1ncccn1	67.4% (active)
COC(=O)C1=C(C)NC(=S)NC1c1ccc(OCC(=O)N2CC(C)OC(C)C2)c(OC)c1 (configuration not stated)	-3.49% (inactive)
O=C(Nc1ccc2ccccc2c1)Nc1ccc2snnc2c1	-8.95% (inactive)
O=C(NCCN1CCOCC1)c1cc(Sc2cccc(Cl)c2)nc2ccccc12	-4.33% (inactive)
COc1ccc(NC(=O)C2C3C=CC(C3)C2C(=O)NCc2ccccn2)c(OC)c1 (configuration not stated)	1.26% (inactive)
O=C(Cc1ccc([N+](=O)[O-])cc1)NCCS(=O)(=O)N1CCN(c2ccccc2)CC1	-1.35% (inactive)
Cc1ccc(S(=O)(=O)N2CCN=C2SCc2c(F)cccc2Cl)cc1	-1.13% (inactive)
CCOc1cc(NC(=S)NCc2ccco2)c(OCC)cc1NC(=O)c1ccco1	-8.9% (inactive)
CC(C)Nc1nnc(SCC(=O)c2c[nH]c3ccccc23)s1	-9.78% (inactive)
Cc1ccc2[nH]c(=O)c(-c3nc4c(C)cccn4c3NCc3ccco3)cc2c1	50.4% (active)
O=C(CCC1CCCN(C(=O)c2ccc(F)c(F)c2)C1)N1CCN(c2ccccn2)CC1 (configuration not stated)	3.2% (inactive)
